Source: the supplement of paper PMC8728848
This excerpt belongs to a sample that is enriched for the strongest signals.

Legend:
Test in all cases: glycan array binding signal (z-score within array); higher = stronger binding
Settings in all cases: glycan notation: IUPAC condensed, linker removed
[1] = target: Fuc(a1-2)Gal6S(b1-4)Glc6S
Procedure, shortened: (§1)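 Arrays were curated from the Consortium for Functional Glycomics database, 3228 in total, and kept only where the protein sequence was available. Binding is expressed as a within-array Z-score. This score was averaged across arrays of the same protein sequence at different concentrations or buffers and across linkers, and negative values can be read as non-binding.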

Fuc(a1-2)[Gal(a1-3)]Gal = target: Fuc(a1-2)[Gal(a1-3)]Gal
Procedure, shortened: as §1

[2] = target: Fuc(a1-3)[Gal(b1-4)]GlcNAc
Procedure, shortened: as §1

[3] = target: Gal(a1-3)Gal(b1-3)[Fuc(a1-4)]GlcNAc(b1-2)Man(a1-3)[Gal(a1-3)Gal(b1-3)[Fuc(a1-4)]GlcNAc(b1-2)Man(a1-6)]Man(b1-4)GlcNAc(b1-4)GlcNAc
Procedure, shortened: as §1

[4] = target: Gal(a1-3)Gal(b1-4)[Fuc(a1-3)]GlcNAc(b1-2)Man(a1-3)[Gal(a1-3)Gal(b1-4)[Fuc(a1-3)]GlcNAc(b1-2)Man(a1-6)]Man(b1-4)GlcNAc(b1-4)GlcNAc
Procedure, shortened: as §1

[5] = target: Gal(b1-3)GlcNAc(a1-6)Gal(b1-4)GlcNAc
Procedure, shortened: as §1

[6] = target: Gal(b1-3)[Fuc(a1-4)]GlcNAc(b1-3)Gal(b1-3)[Fuc(a1-4)]GlcNAc
Procedure, shortened: as §1

[7] = target: Gal(b1-4)GalNAc(b1-3)[Fuc(a1-2)]Gal(b1-4)GlcNAc
Procedure, shortened: as §1

Gal(b1-4)GlcNAc = target: Gal(b1-4)GlcNAc
Procedure, shortened: as §1

[8] = target: Gal(b1-4)GlcNAc(b1-2)Man(a1-3)Man(b1-4)GlcNAc(b1-4)GlcNAc
Procedure, shortened: as §1

[9] = target: Gal(b1-4)GlcNAc(b1-2)[Gal(b1-4)GlcNAc(b1-4)]Man(a1-3)[Gal(b1-4)GlcNAc(b1-2)Man(a1-6)]Man(b1-4)GlcNAc(b1-4)GlcNAc
Procedure, shortened: as §1

GlcA(b1-3)GlcNAc = target: GlcA(b1-3)GlcNAc
Procedure, shortened: as §1

[10] = target: GlcNAc(a1-4)Gal(b1-4)GlcNAc(b1-3)Gal(b1-4)[Fuc(a1-3)]GlcNAc(b1-3)Gal(b1-4)[Fuc(a1-3)]GlcNAc
Procedure, shortened: as §1

[11] = target: Man(a1-2)Man(a1-2)Man(a1-3)Man
Procedure, shortened: as §1

[12] = target: Man(a1-2)Man(a1-6)[Man(a1-3)]Man(a1-6)[Man(a1-2)Man(a1-2)Man(a1-3)]Man(b1-4)GlcNAc(b1-4)GlcNAc
Procedure, shortened: as §1

[13] = target: Man(a1-3)[Man(a1-6)]Man(a1-6)[Man(a1-3)]Man(b1-4)GlcNAc(b1-4)GlcNAc
Procedure, shortened: as §1

[14] = target: Neu5Ac(a2-3)Gal(b1-4)[Fuc(a1-3)]GlcNAc(b1-3)GalNAc
Procedure, shortened: as §1

[15] = target: Neu5Ac(a2-3)Gal6S(b1-4)GlcNAc
Procedure, shortened: as §1

[16] = target: Neu5Ac(a2-3)Gal6S(b1-4)[Fuc(a1-3)]GlcNAc
Procedure, shortened: as §1

[17] = target: Neu5Ac(a2-3)[GalNAc(b1-4)]Gal(b1-4)Glc
Procedure, shortened: as §1

Neu5Ac(a2-6)Gal = target: Neu5Ac(a2-6)Gal
Procedure, shortened: as §1

[18] = target: Neu5Ac(a2-6)Gal(b1-4)GlcNAc(b1-3)Gal(b1-4)GlcNAc
Procedure, shortened: as §1

[19] = target: Neu5Ac(a2-6)Gal(b1-4)GlcNAc(b1-3)Gal(b1-4)[Fuc(a1-3)]GlcNAc(b1-3)Gal(b1-4)[Fuc(a1-3)]GlcNAc
Procedure, shortened: as §1

[20] = target: Neu5Ac(a2-6)GlcNAc(b1-4)GlcNAc
Procedure, shortened: as §1

[21] = target: Neu5Ac(a2-8)Neu5Ac(a2-3)Gal(b1-4)Glc
Procedure, shortened: as §1

[22] = target: Neu5Ac9Ac(a2-3)Gal(b1-4)GlcNAc
Procedure, shortened: as §1

B1: PEB4 (Campylobacter jejuni), A1VYV6 (protein)
chain: MKKFSLVAAALIAGVALNVNAATVATVNGKSISDAEVSEFFAPMLRGQDFKTLPDNQKKALIQQYIMQDLILQDAKKQNLEKDPLYTKELDRAKDAILVNVYQEKILNTIKIDAAKVKAFYDQNKDKYVKPARVQAKHILVATEKEAKDIINELKGLKGKELDAKFSELAKEKSIDPGSKNQGGELGWFDQSTMVKPFTDAAFALKNGTITTTPVKTNFGYHVILKENSQAKGQIKFDEVKQGIENGLKFEEFKKVINQKGQDLLNSAKVEYK
glycan array binding signal (z-score) [1]: 0.571 | glycan array binding signal (z-score) (Fuc(a1-2)[Gal(a1-3)]Gal): -0.517 | glycan array binding signal (z-score) [2]: -0.387 | glycan array binding signal (z-score) [3]: 3.83 | glycan array binding signal (z-score) [4]: 2.12 | glycan array binding signal (z-score) [5]: 2.54 | glycan array binding signal (z-score) [6]: 2.99 | glycan array binding signal (z-score) [7]: -0.25 | glycan array binding signal (z-score) (Gal(b1-4)GlcNAc): -0.852 | glycan array binding signal (z-score) [8]: -0.258 | glycan array binding signal (z-score) [9]: 2.58 | glycan array binding signal (z-score) (GlcA(b1-3)GlcNAc): 0.752 | glycan array binding signal (z-score) [10]: 4.35 | glycan array binding signal (z-score) [11]: 2.37 | glycan array binding signal (z-score) [12]: 0.969 | glycan array binding signal (z-score) [13]: -0.553 | glycan array binding signal (z-score) [14]: 5.24 | glycan array binding signal (z-score) [15]: 1.6 | glycan array binding signal (z-score) [16]: 2.8 | glycan array binding signal (z-score) [17]: -1.19 | glycan array binding signal (z-score) (Neu5Ac(a2-6)Gal): 0.075 | glycan array binding signal (z-score) [18]: -0.672 | glycan array binding signal (z-score) [19]: -0.544 | glycan array binding signal (z-score) [20]: -0.701 | glycan array binding signal (z-score) [21]: -0.705 | glycan array binding signal (z-score) [22]: -1.05
